Screening data deposited in PubChem by National Center for Advancing Translational Sciences (NCATS).
The list is not random: actives were taken first. Their share in the collection is about 3%.
GRP78 ERSR act – qHTS for Inducers of the Endoplasmic Reticulum Stress Response (ERSR) in Human Glioma: qHTS | U87-MG GRP78 promoter luciferase reporter, 16 h | Potency, µM, for the others: at the top dose activation, most hits filed as activators | 420,000 compounds, 0.02% hits | AID 602332, 2012; also: potency is read from the fitted curve at half-maximal effect; series mostly up to about 76 µM; % of control where 0% means no effect; nearly all actives have a fitted effect of over 35% in size
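Stably transfected U87-MG human glioma cells carrying a GRP78-based luminescent sensor were seeded at 1000 cells/well, pin-dosed with compounds and incubated 16 h. Luciferase reagent was then added, and end-point luminescence was read after 10 min at room temperature.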
Nrf2 ARE act – qHTS of Nrf2 Activators. AREc32 ARE-luciferase reporter (MCF7-derived line), luminescence, 24 h. Potency, µM (titrated, usually from 46.1 µM), for the others: at the top dose activation, actives largely listed as activators. 410,000 compounds, 0.31% hits. AID 624171, 2012; also: potency is read from the fitted curve at half-maximal effect; % of control where 0% means no effect; nearly all actives have a fitted effect of over 65% in size
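AREc32_Fluc, 1000 cells/well, OPTI-MEM + 5% FBS, o/n 37 deg C 5% CO2; 23 nL cpd by pin tool, 24 hr; Steady-Glo 30 min RT, luminescence.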
DRD3 agonist – qHTS of D3 Dopamine Receptor Agonist: qHTS | 410,000 compounds, 0.58% hits | D3R DiscoveRx beta-arrestin cells, luminescence, 90 min | D(3) dopamine receptor (Homo sapiens), P35462 | AID 652048, 2013 | max activation, %; in the data active = max activation above about 30%; also: 0% is about no effect
Target sequence (P35462 whole entry, looked up): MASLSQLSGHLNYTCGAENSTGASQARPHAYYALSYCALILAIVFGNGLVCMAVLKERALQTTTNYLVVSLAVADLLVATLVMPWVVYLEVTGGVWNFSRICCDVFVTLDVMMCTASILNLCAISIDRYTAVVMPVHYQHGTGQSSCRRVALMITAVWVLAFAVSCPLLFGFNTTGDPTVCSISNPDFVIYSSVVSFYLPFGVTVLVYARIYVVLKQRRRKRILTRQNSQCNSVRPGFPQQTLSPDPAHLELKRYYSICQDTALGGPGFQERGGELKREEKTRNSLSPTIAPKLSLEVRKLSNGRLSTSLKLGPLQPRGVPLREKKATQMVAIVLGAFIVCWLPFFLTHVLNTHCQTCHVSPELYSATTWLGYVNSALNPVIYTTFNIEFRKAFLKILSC
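Agonist mode: compounds and dopamine controls were applied to plated cells for 90 min at 37 degrees C after an overnight attachment at 1500 cells/well. Luminescent read-out followed 30 - 60 minutes at room temperature with DiscoveRx detection reagent.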
D3 antag – qHTS of D3 Dopamine Receptor Antagonist: qHTS; D(3) dopamine receptor (Homo sapiens), P35462; D3R cells, DiscoveRx beta-arrestin luminescence, antagonist mode; hits give low values; max response, negative = inhibition, %; 360,000 compounds, 2.5% hits; AID 652054, 2013; in the data active = max response below about -50%; inconclusive = no clear call, values can overlap the other calls; also: % is scaled to controls: 0 for no effect and ±100 for the full control effect
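Cells expressing the human receptor were seeded at 1500 cells/well, incubated overnight at 37 degrees C in 5% CO2, then exposed to library compounds with dopamine controls for 90 minutes at 37 degrees C before luminescent detection.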
* hit, by the source's call; ? = inconclusive; . = not tested or not shown; ! = not confirmed by another sample. Unless noted, calls follow the shape of the dose curve; as a rule, active = well fitted curve in the direction sought with a large enough effect; inconclusive = small, poorly fitted or top-dose-only effect, or another doubt; inactive = no such curve, though single readings can be large; an effect the other way counts as inactive or inconclusive.

SMILES | GRP78 ERSR act | Nrf2 ARE act | DRD3 agonist | D3 antag
OCC1(Cc2ccccc2)CCN(Cc2ccc(-c3ccco3)cc2)CC1 | 2% | 7% | -31 | -85*
CCc1ccc(NC(=O)CCNS(=O)(=O)c2cccc3nonc23)cc1 | -4% | 1% | -16 | -63*
Cc1ccc2cc3cc(C(=O)NCCCN4CCCC4)oc3nc2c1 | -2% | 2% | -17 | -13
COc1ccc(OC)c(C(=O)COC(=O)c2ccc(C)o2)c1 | 4% | 13µM* | 1 | 20
C[C@H]1C[C@H]2[C@@H]3CCC4=CC(=O)C=C[C@]4(C)[C@@]3(F)[C@@H](O)C[C@]2(C)[C@@]1(O)C(=O)CCl | . | . | -17 | .
OC(COc1ccccc1)CN1CCCC1 (configuration not stated) | -5% | -1% | -11 | -6
COc1ccc(-c2csc(N(CCCN(C)C)C(=O)c3ccccc3F)n2)cc1 | -6% | 0% | -19 | ?
COc1cc2c(cc1OC)C(C1C(=O)CCCC1=O)N(C(=O)CCl)CC2 (configuration not stated) | -3% | 4% | -2 | 17
Cc1ccccc1Cn1c(C)c(C(=O)NCc2cccc(Cl)c2)sc1=O | -1% | 2% | -4 | -53*
Cc1cccc(C(=O)NC(=S)Nc2ccc(S(=O)(=O)N(C)c3ccccc3)cc2)c1 | -3% | 3% | -4 | -66*
Nc1nc(NCc2ccco2)nc(N2CCCCC2)c1[N+](=O)[O-] | 0% | 24% | 2 | 25
COc1cc(-c2nc(C(=O)NCC3CCCO3)cc3c2[nH]c2ccccc23)cc(OC)c1OC (configuration not stated) | -4% | 4% | 33* | 88
COc1cc(CN2C(=O)CC[C@@H]3CN(Cc4ccccn4)CC[C@@H]32)cc(OC)c1OC | -4% | . | . | .
Fc1ccc(CCn2c(Cn3c(-c4cnccn4)nc4ccccc43)nc3ccccc32)cc1 | . | 12% | -14 | -59*
COc1cc(C(=O)N/N=C/c2ccsc2C)cc(OC)c1OC | -10% | 0% | -12 | -53*
CC(C)c1ccc(Nc2cc(C(=O)NCCCN(C)Cc3ccccc3)c3ccccc3n2)cc1 | -4% | 0% | -18 | .
CN(C)c1ccc(C=O)c(Cl)c1 | -1% | . | . | .
C#CCN(C[C@@H]1[C@@H](OC(=O)Nc2cccs2)[C@@H](OC(=O)Nc2cccs2)Cn2c(=O)ccc(=O)n21)S(=O)(=O)c1ccc(C)cc1 | -13% | -5% | -2 | -4
Cc1nc2cc(NC(=O)[C@@H]3C[C@@H](Sc4ccccn4)CN3Cc3ccccc3)ccc2s1 | -2% | . | . | .
COc1ccc(-c2nc3c(=O)n(C)c(=O)nc-3n(C)n2)cc1 | -10% | . | . | .
CCOC(=O)c1cnc(-c2ccccc2)nc1Oc1ccccc1 | -4% | 13µM* | -3 | 6
Clc1cc2cccnc2c2ncccc12 | -7% | 4% | 2 | -6
COc1ccc(NC(=O)CCc2c(C)nn(-c3ccc(N4CCCCC4)nn3)c2C)cc1Cl | -1% | 9% | 5 | .
Cc1ccc2cc3cc(C(=O)NCCCN4CCc5ccccc5C4)oc3nc2c1 | -7% | 7% | -12 | -55*
COc1cc2nc(N3CCCC(O)C3)c(CNCc3ccccc3F)cc2c(OC)c1OC (configuration not stated) | -3% | . | . | .
SMILES | GRP78 ERSR act | Nrf2 ARE act | DRD3 agonist | D3 antag
COc1ccc(N=C2NC(=O)/C(=C\C=C\c3ccco3)S2)cc1 | 10% | 13µM* | -4 | -22
Cc1ccc(S(=O)(=O)NC2=C(N3CCN(Cc4ccccc4)CC3)C(=O)c3ccccc3C2=O)cc1 | -2% | 2% | -35 | -60*
CN(C)/C=C/c1oc2ccc(O)cc2c1[N+](=O)[O-] | 2% | 7% | -6 | -52*
CCn1c(=NC(=O)c2cccc(N3C(=O)CCC3=O)c2)sc2c(C)ccc(OC)c21 | 3% | -1% | -1 | 11
COc1ccc2c(c1OC)CN1CCc3cc4c(cc3[C@@H]1[C@@H]2O)OCO4 | 9% | 1% | -99 | -117*
CCC(C)NCCOCCOc1ccc(F)cc1 (configuration not stated) | -5% | 3% | -9 | -66*
COc1ccc(Nc2cnn(-c3nc4ccccc4s3)c(=O)c2Cl)cc1 | -10% | 10µM* | -3 | -18
O=C(NC(c1cccnc1)C(F)(F)F)c1cnn(-c2nccc(-c3cccs3)n2)c1C1CC1 (configuration not stated) | 2% | . | . | .
Nc1ncnc2c1ncn2[C@@H]1O[C@H](C(=O)N2CCN(CC(=O)Nc3cccc4c3CNC4=O)CC2)[C@@H](O)[C@H]1O | -1% | . | . | .
COc1ccc(CCNC(=O)CCCCn2c(=O)c3ccccc3n(Cc3cccc(C)c3)c2=O)cc1OC | -1% | -1% | -6 | .
CCOC(=O)c1cnc(-c2ccccc2)nc1-c1ccccc1 | 2% | 7.9µM* | 0 | 4
C=CCN1CCc2cc(O)c(O)cc2C(c2ccccc2)C1 (configuration not stated) | -4% | 0% | 139* | 32
Cc1cccc2c1-c1sc(C(=O)NCCCN3CCCC(C)C3)cc1CO2 (configuration not stated) | -6% | 1% | -10 | -76*
O=C(c1ccc(Cl)cc1)N(c1ccccn1)C1CCCCC1 | -4% | -1% | 0 | -19
S=c1ncc2n[nH]nc2[nH]1 | -3% | . | . | .
CCCNC(=O)NC(=O)CN1C(=O)NC(C)(c2ccc(C)cc2)C1=O (configuration not stated) | -3% | -1% | 9 | 10
CCOc1c2ccc(C(=O)NCc3ccc4c(c3)OCO4)cc2nn1CC | -1% | -1% | 13 | -52*
CCN(Cc1ccncc1)Cc1ccc2c(c1)CN(C(=O)c1ccc(C)cc1)CCO2 | -4% | . | . | .
CCCCN(CC)CCNC(=O)c1cc2c(-c3ccc(Cl)cc3)nn(C)c2s1 | 0% | -2% | -13 | -62*
O=P(O)(O)O[C@@H]1[C@H](O)[C@H](O)[C@@H](OP(=O)(O)O)[C@H](OP(=O)(O)O)[C@H]1O | -2% | . | . | .
CSc1nc(N)c2ncn([C@@H]3O[C@H](COP(=O)(O)OP(=O)(O)O)C(O)[C@H]3O)c2n1 (some centres not stated) | -1% | . | . | .
O=C(/C=C/c1ccco1)NC(=S)NNC(=O)c1ccco1 | 0% | ? | 15 | -84*
Cc1ccc(C)c(OCCCC(=O)O)c1 | 2% | 0% | 1 | -19
COc1cc(CN2CCOc3ccc(CN4CCC(O)(c5cccnc5)CC4)cc3C2)ccc1F | -3% | . | . | .
CCC(=O)N1CCc2cc(Br)cc(S(=O)(=O)N3CCCC(C(=O)O)C3)c21 (configuration not stated) | -3% | 0% | 21 | 4
NCCCC[C@H](NC(=O)[C@@H]1CCCN1C(=O)[C@@H]1CSSC[C@H](N)C(=O)N[C@@H](Cc2ccc(O)cc2)C(=O)N[C@@H](Cc2ccccc2)C(=O)N[C@@H](CCC(N)=O)C(=O)N[C@@H](CC(N)=O)C(=O)N1)C(=O)NCC(N)=O | . | . | -18 | .
CCOC(=O)C(=CNc1ccc(NC2=NCC(C)(C)S2)cc1)C(=O)OCC | -3% | 0% | 52* | 104
